# According to publication PMC7862700, “An all-to-all approach to the identification of sequence-specific readers for epigenetic DNA modifications on cytosine”:
# Columns and labels:
# Test in all cases: DAPPL (digital affinity profiling via proximity ligation, sequencing); 10 mM Tris-HCl pH 7.5, 50 mM NaCl, 1 mM DTT, 4% glycerol, room temperature, 30 min; GST-TFs on glutathione beads, 16-mer random dsDNA library, 0.1% formaldehyde crosslink after washing; high values mean tight binding
# Conditions in all cases: protein: recombinant; tags: N-terminal GST; dsDNA, one strand shown
# FLI1 = target: T1, FLI1 (Homo sapiens, UniProt Q01543 1-452)
# T1 sequence: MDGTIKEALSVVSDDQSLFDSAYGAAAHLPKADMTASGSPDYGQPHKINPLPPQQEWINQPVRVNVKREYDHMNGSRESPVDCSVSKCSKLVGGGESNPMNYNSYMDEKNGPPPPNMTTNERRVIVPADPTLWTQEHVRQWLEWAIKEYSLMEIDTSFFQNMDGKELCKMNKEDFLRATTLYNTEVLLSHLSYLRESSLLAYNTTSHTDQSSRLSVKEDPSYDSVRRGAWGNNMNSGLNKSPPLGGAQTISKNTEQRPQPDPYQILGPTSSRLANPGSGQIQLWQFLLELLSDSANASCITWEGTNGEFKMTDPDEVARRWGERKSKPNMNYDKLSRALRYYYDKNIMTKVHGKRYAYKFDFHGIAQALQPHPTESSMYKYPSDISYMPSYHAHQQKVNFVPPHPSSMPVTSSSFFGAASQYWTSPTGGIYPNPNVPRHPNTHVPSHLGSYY
# How it was run: (§1)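 The binding signal reported is, for every hexamer, its read frequency for a factor over its read frequency for the tag-only sample. Reads came from pools of yeast-expressed, GST-fused human transcription factors on glutathione beads, barcoded with DNA and mixed with that sample, which were incubated with 200 nmole of a random double-stranded 16-mer DNA library in Tris/NaCl/DTT/glycerol buffer at room temperature for 30 min. After washing, the pools were crosslinked with 0.1% formaldehyde, proximity-ligated with BsaI/T4 ligase for 1 h at 37 °C, PCR-amplified and sequenced on an Illumina NextSeq500.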
# ELK1 = target: T2, ELK1 (Homo sapiens, UniProt P19419 1-428)
# T2 sequence: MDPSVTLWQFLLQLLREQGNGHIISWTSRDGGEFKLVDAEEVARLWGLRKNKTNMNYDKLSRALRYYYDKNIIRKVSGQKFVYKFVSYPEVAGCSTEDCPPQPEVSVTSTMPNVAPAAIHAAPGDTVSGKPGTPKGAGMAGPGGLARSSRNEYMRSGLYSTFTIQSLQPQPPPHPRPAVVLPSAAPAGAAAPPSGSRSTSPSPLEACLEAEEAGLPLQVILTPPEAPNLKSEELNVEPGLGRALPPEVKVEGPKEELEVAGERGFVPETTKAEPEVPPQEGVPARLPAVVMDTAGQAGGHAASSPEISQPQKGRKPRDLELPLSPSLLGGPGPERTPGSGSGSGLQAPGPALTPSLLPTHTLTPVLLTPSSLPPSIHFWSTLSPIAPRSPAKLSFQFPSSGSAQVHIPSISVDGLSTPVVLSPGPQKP
# How it was run: as §1
# GABPA = target: T3, GABPA (Homo sapiens, UniProt Q06546 1-454)
# T3 sequence: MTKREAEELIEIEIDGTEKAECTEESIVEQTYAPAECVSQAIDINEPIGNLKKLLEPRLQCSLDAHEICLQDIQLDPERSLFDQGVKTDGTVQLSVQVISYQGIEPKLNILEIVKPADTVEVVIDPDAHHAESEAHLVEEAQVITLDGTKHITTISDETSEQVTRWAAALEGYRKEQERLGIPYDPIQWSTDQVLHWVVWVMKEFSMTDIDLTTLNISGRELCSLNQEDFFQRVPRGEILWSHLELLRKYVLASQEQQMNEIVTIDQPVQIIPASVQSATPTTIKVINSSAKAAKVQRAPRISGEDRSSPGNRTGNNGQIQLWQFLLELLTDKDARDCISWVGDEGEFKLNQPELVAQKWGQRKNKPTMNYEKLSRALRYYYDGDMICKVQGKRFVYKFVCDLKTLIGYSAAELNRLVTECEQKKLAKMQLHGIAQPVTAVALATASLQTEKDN
# How it was run: as §1
# ERG = target: T4, ERG (Homo sapiens, UniProt P11308 1-479)
# T4 sequence: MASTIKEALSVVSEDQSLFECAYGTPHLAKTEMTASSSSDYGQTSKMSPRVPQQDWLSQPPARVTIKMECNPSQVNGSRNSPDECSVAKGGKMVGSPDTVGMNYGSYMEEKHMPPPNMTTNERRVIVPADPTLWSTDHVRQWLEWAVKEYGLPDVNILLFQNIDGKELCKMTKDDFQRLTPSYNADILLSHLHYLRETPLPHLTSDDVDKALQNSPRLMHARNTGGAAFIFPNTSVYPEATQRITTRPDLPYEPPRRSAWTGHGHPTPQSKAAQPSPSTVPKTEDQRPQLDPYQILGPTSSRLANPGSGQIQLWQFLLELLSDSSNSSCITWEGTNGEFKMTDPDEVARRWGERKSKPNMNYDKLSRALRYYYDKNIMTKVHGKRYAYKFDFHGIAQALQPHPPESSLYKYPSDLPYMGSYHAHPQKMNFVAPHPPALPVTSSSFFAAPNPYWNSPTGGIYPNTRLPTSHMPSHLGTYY
# How it was run: as §1
# ELF1 = ELF1 (Homo sapiens, UniProt P32519 1-619)
# How it was run: as §1
# EHF = target: T5, EHF (Homo sapiens, UniProt Q9NZC4 1-300)
# T5 sequence: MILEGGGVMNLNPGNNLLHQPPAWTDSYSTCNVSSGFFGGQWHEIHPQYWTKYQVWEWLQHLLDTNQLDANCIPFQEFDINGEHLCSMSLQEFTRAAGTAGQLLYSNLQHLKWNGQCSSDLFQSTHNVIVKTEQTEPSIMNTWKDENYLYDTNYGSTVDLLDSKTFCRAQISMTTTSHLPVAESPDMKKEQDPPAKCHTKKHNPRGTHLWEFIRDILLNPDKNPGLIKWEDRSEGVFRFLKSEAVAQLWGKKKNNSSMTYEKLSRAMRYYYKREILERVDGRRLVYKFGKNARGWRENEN
# How it was run: as §1
# SPI1 = SPI1 (Homo sapiens, UniProt P17947 1-270)
# How it was run: as §1
# SPIB = SPIB (Homo sapiens, UniProt Q01892 1-262)
# How it was run: as §1
# ELK3 = target: T6, ELK3 (Homo sapiens, UniProt P41970 1-407)
# T6 sequence: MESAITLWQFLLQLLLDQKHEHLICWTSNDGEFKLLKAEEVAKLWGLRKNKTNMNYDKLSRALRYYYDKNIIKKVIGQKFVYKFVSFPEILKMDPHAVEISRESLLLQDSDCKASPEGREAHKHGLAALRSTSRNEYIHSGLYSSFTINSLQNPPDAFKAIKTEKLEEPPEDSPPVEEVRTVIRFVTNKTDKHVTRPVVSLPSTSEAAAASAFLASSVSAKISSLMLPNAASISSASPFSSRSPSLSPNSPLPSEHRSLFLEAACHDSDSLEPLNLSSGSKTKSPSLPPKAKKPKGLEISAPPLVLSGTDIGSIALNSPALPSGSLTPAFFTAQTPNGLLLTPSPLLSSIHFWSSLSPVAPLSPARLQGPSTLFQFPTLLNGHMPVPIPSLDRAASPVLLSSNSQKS
# How it was run: as §1
# SPIB, sequence (Q01892 whole entry): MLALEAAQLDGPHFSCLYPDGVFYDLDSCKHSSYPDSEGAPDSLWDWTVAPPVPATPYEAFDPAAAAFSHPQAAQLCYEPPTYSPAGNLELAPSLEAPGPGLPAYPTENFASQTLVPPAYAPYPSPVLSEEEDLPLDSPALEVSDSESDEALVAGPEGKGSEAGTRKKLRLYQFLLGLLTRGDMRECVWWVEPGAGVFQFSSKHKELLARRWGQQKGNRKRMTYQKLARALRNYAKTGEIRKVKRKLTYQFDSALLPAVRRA
# ELF1, sequence (P32519 whole entry): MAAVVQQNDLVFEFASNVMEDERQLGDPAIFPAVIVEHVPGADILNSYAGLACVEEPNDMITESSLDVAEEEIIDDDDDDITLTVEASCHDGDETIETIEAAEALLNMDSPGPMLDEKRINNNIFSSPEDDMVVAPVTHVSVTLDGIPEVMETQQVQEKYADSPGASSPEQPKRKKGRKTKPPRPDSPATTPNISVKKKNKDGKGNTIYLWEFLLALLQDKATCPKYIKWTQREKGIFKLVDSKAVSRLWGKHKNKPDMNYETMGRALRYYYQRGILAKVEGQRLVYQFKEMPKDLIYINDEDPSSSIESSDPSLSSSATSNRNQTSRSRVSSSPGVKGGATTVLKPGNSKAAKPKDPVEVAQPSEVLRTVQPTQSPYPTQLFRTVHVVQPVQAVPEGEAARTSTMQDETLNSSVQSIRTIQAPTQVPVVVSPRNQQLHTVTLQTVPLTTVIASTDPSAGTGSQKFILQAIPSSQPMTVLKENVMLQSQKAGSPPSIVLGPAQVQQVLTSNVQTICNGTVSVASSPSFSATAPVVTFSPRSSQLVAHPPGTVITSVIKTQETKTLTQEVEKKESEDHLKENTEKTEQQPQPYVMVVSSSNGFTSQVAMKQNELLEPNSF
sequence,measurement,setting,value
ATCCAA,binding signal,FLI1,"1.15 fold enrichment (6-mer frequency, TF over GST control)"
same,binding signal,ELK1,"1.19 fold enrichment (6-mer frequency, TF over GST control)"
same,binding signal,GABPA,"1.18 fold enrichment (6-mer frequency, TF over GST control)"
same,binding signal,ERG,"1.09 fold enrichment (6-mer frequency, TF over GST control)"
same,binding signal,ELF1,"1.2 fold enrichment (6-mer frequency, TF over GST control)"
same,binding signal,EHF,"1.1 fold enrichment (6-mer frequency, TF over GST control)"
same,binding signal,SPI1,"1.11 fold enrichment (6-mer frequency, TF over GST control)"
same,binding signal,SPIB,"1.22 fold enrichment (6-mer frequency, TF over GST control)"
same,binding signal,ELK3,"1.14 fold enrichment (6-mer frequency, TF over GST control)"
